Our source for the inhibition values is ChEMBL document CHEMBL3433997, “St. Jude Leishmania screening dataset” (2016).

Broadly, the inhibition is the relative decrease from the control value, in per cent.

One assay addresses Hexose transporter 1 (Plasmodium falciparum) (UniProt O97467). The experiment in a line: ST_JUDE_LEISH: Cytotoxicity at 2uM final concentration against transgenic Leishmania Mexicana promastigotes LmPfHT that are glucose transport deficient and complemented with the Plasmodium falciparum hexose transporter. Activity is measured by DNA content using SYBR green in vitro. The format is functional.
For `CCCCNCc1ccc(-c2nc(CN(CCCn3ccnc3)C(=O)NC3CC3c3ccccc3)cs2)cc1` (stereo not given), the inhibition was 3.79%.

For `Cc1cccc2nc(-c3ccc(-c4ccc(NC(=O)Nc5ccc(Cl)c(Cl)c5)cc4)s3)[nH]c12`, the inhibition turned out to be 1.27%.

Take `O=C(NCc1ccccc1[S+]([O-])c1ccccc1CO)C(F)(F)F` (stereo not given): the inhibition is -0.32%.

Take `Cc1cc(N[C@@H](Cc2ccccc2)C(=O)NCCCOC(C)C)nc(NCC2CCCCC2)n1`: the inhibition is 11.7%.

Regarding `COc1ccc(CN2C(=S)N(Cc3ccccc3)C(=O)C2CC(=O)Nc2ccccc2)cc1OC` (stereo not given), the inhibition was -0.87%.

In the case of `C=CCOC(=O)N1CCC(CNCc2cccc(-c3ccc(-c4nc5cc(C(F)(F)F)ccc5[nH]4)cc3)c2)C1` (stereo not given), the inhibition came out at 2.5%.

With `CN(C)CCN1CCN(Cc2cccc(-c3csc(-c4nc5ccccc5[nH]4)c3)c2)CC1`, the inhibition came to 2.44%.

For `Cc1cccc2nc(-c3ccc(-c4cccc(CNCc5cccc(N)c5)c4)s3)[nH]c12`, the inhibition amounted to 1.7%.

Turning to `Cc1cc(C(=O)N[C@H]2CCN(Cc3ccc(OCCCN(C)C)cc3)C2)ccc1Br`, the inhibition came out at 0.95%.

For the compound `CC(C)CCCC(C)NC[C@@H](O)[C@H](Cc1ccccc1)NC(=O)c1cc(N2CCCC2=O)cc(N(c2ccccc2)S(C)(=O)=O)c1` (stereo not given in full), the inhibition stood at 2.61%.

For the compound `COc1ccc2nc3cc(Cl)ccc3c(NCCN3CCN(C)CC3)c2c1`, the inhibition came out at 3.95%.

For `O=C(NC1CC1)c1cnc(N2CCC(COc3cccc(F)c3)CC2)c(Cl)c1`, the inhibition is 2.54%.

`O=C(NCCN1CCOCC1)c1ccc(O)c(-c2cccc(C(F)(F)F)c2)c1`: the inhibition was determined as 1.53%.

Consider `CN(c1ccccc1)c1ccnc(NC(=N)Nc2ccc(Cl)cc2)n1`, for which the inhibition came to 5.4%.

In the case of `CCCCCCN1CCCN(Cc2ccc(C(=O)Nc3ccc(CCC)cc3)cc2)CC1`, the inhibition is 7.71%.

As to `Cc1cc(O)c(-c2ccc(Oc3ccc(F)cc3)cc2)c(C)n1`, the inhibition was -0.19%.

For `CC(C)CNCc1cccc(-c2cccc(CN(CCCN3CCN(C)CC3)C(=O)/C=C/c3ccccc3)c2)c1`, the inhibition was -1.23%.

Consider `COc1nc2c(CCN3CCC(NCc4ccc5c(c4)NCCO5)CC3)c(Cl)cnc2cc1F`, for which the inhibition was 9.24%.

On to `CS(=O)(=O)NCCCNCc1ccc(-c2ccc(-c3nc4cc(F)ccc4[nH]3)s2)cc1`, for which the inhibition was -1.55%.

For `Cc1ccc2[nH]c(-c3ccc(C=CC(=O)NCc4ccc(Cl)c(Cl)c4)cc3)nc2c1`, the inhibition is 9.48%.

Take `CC(=O)N(C)c1cccc(C(=O)Nc2cccc(-c3cccc(-c4nc5cc(C(F)(F)F)ccc5[nH]4)c3)c2)c1`: the inhibition amounted to 12%.

For the compound `Cc1noc(C)c1-c1ccc(C(=C2CCCCCCC2)c2ccc(O)cc2)cc1`, the inhibition is -2.9%.

As to `O=C(Nc1cc(Oc2ccc(O)cc2)cc([N+](=O)[O-])c1)c1cc(-c2ccc(F)cc2)no1`, the inhibition is -1.36%.

Turning to `CN(C)CCN(C)Cc1nc(-c2ccc3c(Nc4ccc(Oc5ccccc5)cc4)ccnc3c2)cs1`, the inhibition was found to be 3.38%.

In the case of `CC(C)c1ccc(OCC(O)CN(C)C(C)C(O)c2ccccc2)c(Br)c1` (stereo not given), the inhibition was 12.5%.

With `Cc1ccc2nc(C)n(C3CCN(C(=O)Cc4ccccc4C)CC3)c2c1`, the inhibition amounted to 8.18%.

As to `C=Cc1ccccc1C1(O)CCN(CCCCNC(=O)c2ccc(-c3ccc(C#N)cc3)cc2)CC1`, the inhibition worked out at 1.76%.

On to `CCCC1(NC[C@@H](O)[C@H](Cc2ccccc2)NC(=O)c2cc(NCC)cc(N3CCCCS3(=O)=O)c2)CCCCC1`, for which the inhibition was determined as 0.97%.

Take `COc1ccc2ncc(C#N)c(CCN3C4CCC3CC(NCc3ccc5c(n3)NC(=O)CS5)C4)c2c1` (stereo not given): the inhibition was found to be 4.33%.

As to `NC1CCCN(Cc2ccc(-c3ccc(-c4nc5cc(F)ccc5[nH]4)s3)cc2)C1` (stereo not given), the inhibition was 3.22%.

In the case of `CS(=O)(=O)Nc1cccc(-c2cnc3[nH]cc(-c4ccc(C(=O)O)cc4)c3c2)c1`, the inhibition stood at 0.36%.

For the compound `CN(Cc1ccc(-c2ccc(C(F)(F)F)cc2)cc1)C(=O)Cn1c(CCc2cccc(F)c2F)cc(=O)c2ccc(OCC3CCCN3C)cc21` (stereo not given), the inhibition turned out to be 3.45%.

Take `COc1cccc(CN2CCC(N3CCc4cc(NC(=O)c5cc(C)on5)ccc43)C2)c1OC` (stereo not given): the inhibition came to 5.08%.

Take `C=CCOC(=O)N1CCC(CNCc2cccc(-c3ccc(-c4nc5cccc(C)c5[nH]4)cc3)c2)C1` (stereo not given): the inhibition is 8.62%.

`CNC(=O)C(C)N(c1ccc(Cl)cc1)c1nc(C(C)(C)C)cs1` (stereo not given): the inhibition was -2.14%.

For the compound `Cc1cc(-c2cnc(N)c(-c3ccc(N4CCN(C)CC4)nc3)c2)cc(C)c1O`, the inhibition was 0.69%.

`CC1CNC(c2ccc(NC(=O)c3ccc(C(=O)Nc4ccc(C5=NC(C)CN5)cc4)cc3)cc2)=N1` (stereo not given): the inhibition amounted to 7.31%.

Turning to `CCn1c(Cc2ccccc2)nnc1Sc1ccc([N+](=O)[O-])c(C#N)c1`, the inhibition was 6.38%.

For `Cc1cc(NCCc2cccc(F)c2)nc(NC(=N)Nc2cccc(C(F)(F)F)c2)n1`, the inhibition worked out at 2.87%.

In the case of `CC(O)C1CCCCN1C(=O)c1ccc(-c2cccc(-c3nc4cc(F)ccc4[nH]3)c2)cc1` (stereo not given), the inhibition is 2.87%.

A further assay addresses Glucose transporter (Leishmania mexicana) (UniProt O61059). In words: ST_JUDE_LEISH: Cytotoxicity at 2uM final concentration against transgenic Leishmania Mexicana promastigotes LmGT2 that are glucose transport deficient and complemented with the L. Mexicana glucose transporter 2. Activity is measured by DNA content using SYBR green in vitro. It counts as functional.
Take `CCCCNCc1ccc(-c2nc(CN(CCCn3ccnc3)C(=O)NC3CC3c3ccccc3)cs2)cc1` (stereo not given): the inhibition worked out at 4.29%.

Take `Cc1cccc2nc(-c3ccc(-c4ccc(NC(=O)Nc5ccc(Cl)c(Cl)c5)cc4)s3)[nH]c12`: the inhibition is -6.86%.

Consider `O=C(NCc1ccccc1[S+]([O-])c1ccccc1CO)C(F)(F)F` (stereo not given), for which the inhibition turned out to be 0.55%.

In the case of `Cc1cc(N[C@@H](Cc2ccccc2)C(=O)NCCCOC(C)C)nc(NCC2CCCCC2)n1`, the inhibition was 8.28%.

As to `COc1ccc(CN2C(=S)N(Cc3ccccc3)C(=O)C2CC(=O)Nc2ccccc2)cc1OC` (stereo not given), the inhibition was -2.09%.

With `C=CCOC(=O)N1CCC(CNCc2cccc(-c3ccc(-c4nc5cc(C(F)(F)F)ccc5[nH]4)cc3)c2)C1` (stereo not given), the inhibition came out at 1.63%.

Regarding `CN(C)CCN1CCN(Cc2cccc(-c3csc(-c4nc5ccccc5[nH]4)c3)c2)CC1`, the inhibition worked out at 2.16%.

With `Cc1cccc2nc(-c3ccc(-c4cccc(CNCc5cccc(N)c5)c4)s3)[nH]c12`, the inhibition came to 2.35%.

For `Cc1cc(C(=O)N[C@H]2CCN(Cc3ccc(OCCCN(C)C)cc3)C2)ccc1Br`, the inhibition turned out to be 1.98%.

On to `CC(C)CCCC(C)NC[C@@H](O)[C@H](Cc1ccccc1)NC(=O)c1cc(N2CCCC2=O)cc(N(c2ccccc2)S(C)(=O)=O)c1` (stereo not given in full), for which the inhibition is 1.65%.

For the compound `COc1ccc2nc3cc(Cl)ccc3c(NCCN3CCN(C)CC3)c2c1`, the inhibition was found to be 3.79%.

Turning to `O=C(NC1CC1)c1cnc(N2CCC(COc3cccc(F)c3)CC2)c(Cl)c1`, the inhibition stood at 0.22%.

Turning to `O=C(NCCN1CCOCC1)c1ccc(O)c(-c2cccc(C(F)(F)F)c2)c1`, the inhibition is 2.43%.

For `CN(c1ccccc1)c1ccnc(NC(=N)Nc2ccc(Cl)cc2)n1`, the inhibition was determined as 5.1%.

For `CCCCCCN1CCCN(Cc2ccc(C(=O)Nc3ccc(CCC)cc3)cc2)CC1`, the inhibition was determined as 7.37%.

Take `Cc1cc(O)c(-c2ccc(Oc3ccc(F)cc3)cc2)c(C)n1`: the inhibition was -3.08%.

For `CC(C)CNCc1cccc(-c2cccc(CN(CCCN3CCN(C)CC3)C(=O)/C=C/c3ccccc3)c2)c1`, the inhibition is -4.91%.

In the case of `COc1nc2c(CCN3CCC(NCc4ccc5c(c4)NCCO5)CC3)c(Cl)cnc2cc1F`, the inhibition came to 2.35%.

Take `CS(=O)(=O)NCCCNCc1ccc(-c2ccc(-c3nc4cc(F)ccc4[nH]3)s2)cc1`: the inhibition is -2.09%.

As for `Cc1ccc2[nH]c(-c3ccc(C=CC(=O)NCc4ccc(Cl)c(Cl)c4)cc3)nc2c1`, the inhibition is 4.93%.

As for `CC(=O)N(C)c1cccc(C(=O)Nc2cccc(-c3cccc(-c4nc5cc(C(F)(F)F)ccc5[nH]4)c3)c2)c1`, the inhibition worked out at 5.52%.

Turning to `Cc1noc(C)c1-c1ccc(C(=C2CCCCCCC2)c2ccc(O)cc2)cc1`, the inhibition worked out at 5.39%.

With `O=C(Nc1cc(Oc2ccc(O)cc2)cc([N+](=O)[O-])c1)c1cc(-c2ccc(F)cc2)no1`, the inhibition came out at 1.6%.

For `CN(C)CCN(C)Cc1nc(-c2ccc3c(Nc4ccc(Oc5ccccc5)cc4)ccnc3c2)cs1`, the inhibition was found to be 2.65%.

For the compound `CC(C)c1ccc(OCC(O)CN(C)C(C)C(O)c2ccccc2)c(Br)c1` (stereo not given), the inhibition worked out at 10.4%.

For the compound `Cc1ccc2nc(C)n(C3CCN(C(=O)Cc4ccccc4C)CC3)c2c1`, the inhibition is 4.9%.

For `C=Cc1ccccc1C1(O)CCN(CCCCNC(=O)c2ccc(-c3ccc(C#N)cc3)cc2)CC1`, the inhibition is -1.41%.

With `CCCC1(NC[C@@H](O)[C@H](Cc2ccccc2)NC(=O)c2cc(NCC)cc(N3CCCCS3(=O)=O)c2)CCCCC1`, the inhibition is 4.36%.

Take `COc1ccc2ncc(C#N)c(CCN3C4CCC3CC(NCc3ccc5c(n3)NC(=O)CS5)C4)c2c1` (stereo not given): the inhibition turned out to be 1.45%.

Regarding `NC1CCCN(Cc2ccc(-c3ccc(-c4nc5cc(F)ccc5[nH]4)s3)cc2)C1` (stereo not given), the inhibition was 3.45%.

Regarding `CS(=O)(=O)Nc1cccc(-c2cnc3[nH]cc(-c4ccc(C(=O)O)cc4)c3c2)c1`, the inhibition is 3.74%.

`CN(Cc1ccc(-c2ccc(C(F)(F)F)cc2)cc1)C(=O)Cn1c(CCc2cccc(F)c2F)cc(=O)c2ccc(OCC3CCCN3C)cc21` (stereo not given): the inhibition was determined as 4.42%.

For the compound `COc1cccc(CN2CCC(N3CCc4cc(NC(=O)c5cc(C)on5)ccc43)C2)c1OC` (stereo not given), the inhibition amounted to 4.28%.

With `C=CCOC(=O)N1CCC(CNCc2cccc(-c3ccc(-c4nc5cccc(C)c5[nH]4)cc3)c2)C1` (stereo not given), the inhibition amounted to 9.02%.

`CNC(=O)C(C)N(c1ccc(Cl)cc1)c1nc(C(C)(C)C)cs1` (stereo not given): the inhibition is 3.15%.

For `Cc1cc(-c2cnc(N)c(-c3ccc(N4CCN(C)CC4)nc3)c2)cc(C)c1O`, the inhibition came out at 0.74%.

Regarding `CC1CNC(c2ccc(NC(=O)c3ccc(C(=O)Nc4ccc(C5=NC(C)CN5)cc4)cc3)cc2)=N1` (stereo not given), the inhibition was 0.91%.

On to `CCn1c(Cc2ccccc2)nnc1Sc1ccc([N+](=O)[O-])c(C#N)c1`, for which the inhibition was determined as 3.87%.

For the compound `Cc1cc(NCCc2cccc(F)c2)nc(NC(=N)Nc2cccc(C(F)(F)F)c2)n1`, the inhibition turned out to be 2.41%.

Regarding `CC(O)C1CCCCN1C(=O)c1ccc(-c2cccc(-c3nc4cc(F)ccc4[nH]3)c2)cc1` (stereo not given), the inhibition came to 3.89%.
